Screening data deposited in PubChem BioAssay by National Center for Advancing Translational Sciences (NCATS).
Six1-Eya2 blk: inhibitors of human Six1/Eya2 interaction | Q15475+O00167 | AlphaScreen GST-Six1/His-Eya2 binding, biochemical; active compounds read low | activity change, % (no concentration beside the values) | 360,000 tested, 0.56% active | AID 651725; in the data active = activity change below about -65%; inconclusive = mostly about -30% to -63%
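Compounds are tested against tagged Six1 and Eya2 proteins bridged by glutathione donor and nickel acceptor beads; after a one-hour incubation at 37 °C without light, AlphaScreen emission is recorded.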
CtBP-E1A inh: blocks the CtBP interaction with E1A; AlphaScreen GST-E1A/His-CtBP binding, 1536-well; active compounds read low; activity change, % (no concentration beside the values); 340,000 tested, 0.49% active; AID 651724; in the data active = activity change below about -65%; inconclusive = mostly about -30% to -63%
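Steps: dispense buffer (Tris pH 8.0, NaCl 300 mM, TCEP 1 mM, BSA, Tween 20); add 5X protein mix (GST-E1A, His-CtBP, 125 nM each); pin 23 nL compound; 2 h at 37 °C, dark; add 5X beads (50 ug/mL); 1 h; read.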
IL-1B inflam inh: inflammasome signaling inhibition, IL-1 beta readout. THP-1 LPS/ATP IL-1B secretion, AlphaLISA, 16 h; active compounds read low. activity change, % at 57.5 µM. 360,000 tested, 4.7% active. AID 743279; in the data active = activity change below about -50%; inconclusive = mostly about -30% to -49%
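Secreted IL-1B measured by AlphaLISA bead assay after 16 h compound exposure of THP-1 cells; compounds (final up to 57.5 uM) added 1 h before LPS (250 ng/mL) and ATP (1.25 mM) stimulation; lower signal means less secretion.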
TDP1 block: TDP1 (human) enzyme inhibition. recombinant TDP1, AlphaScreen DNA substrate cleavage. Potency, µM (doses to about 130 µM), for inactives: at the highest dose activity change, negative = inhibition, actives largely listed as inhibitors. 350,000 tested, 0.28% active; also: potency is read from the fitted curve at half-maximal effect; nearly all actives have a fitted effect of over 40% in size
Target sequence (Q9NUW8 whole entry, looked up): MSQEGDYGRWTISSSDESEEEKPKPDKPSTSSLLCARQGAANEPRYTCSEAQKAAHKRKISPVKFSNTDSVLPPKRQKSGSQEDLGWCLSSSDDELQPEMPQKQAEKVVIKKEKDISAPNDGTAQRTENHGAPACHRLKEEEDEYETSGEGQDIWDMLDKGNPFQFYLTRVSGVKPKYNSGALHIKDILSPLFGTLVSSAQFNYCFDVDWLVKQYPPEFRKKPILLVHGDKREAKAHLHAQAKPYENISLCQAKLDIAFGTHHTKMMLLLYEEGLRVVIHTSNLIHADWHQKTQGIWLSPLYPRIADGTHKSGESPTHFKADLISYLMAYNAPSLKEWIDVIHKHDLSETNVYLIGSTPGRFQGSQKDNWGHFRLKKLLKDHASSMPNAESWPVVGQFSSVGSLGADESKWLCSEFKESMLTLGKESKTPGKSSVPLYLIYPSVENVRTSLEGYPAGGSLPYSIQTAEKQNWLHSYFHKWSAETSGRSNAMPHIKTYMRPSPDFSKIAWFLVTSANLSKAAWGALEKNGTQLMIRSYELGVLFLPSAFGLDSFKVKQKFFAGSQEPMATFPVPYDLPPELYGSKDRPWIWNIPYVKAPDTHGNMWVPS
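AlphaScreen read-out: signal falls as enzyme removes the 3' tyrosine-FITC from a 5'-biotinylated DNA oligo (15 nM, 5 min, RT). Enzyme was E. coli-made recombinant Tdp1 at 1 nM, exposed to compound for 15 min beforehand; beads 10 ug/ml, 10 min.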
DT40 TDP1 no CPT: qHTS for Inhibitors of human tyrosyl-DNA phosphodiesterase 1 (TDP1): qHTS in cells in absence of CPT | AID 686978, 2013 | 420,000 tested, 15% active | DT40 Tdp1-/- hTDP1 cells, no CPT, ATP luminescence, 48 h | Potency, µM (doses to about 46.2 µM), for inactives: top-dose activity change, negative = growth inhibition, actives largely listed as inhibitors; also: potency is read from the fitted curve at half-maximal effect; nearly all actives have a fitted effect of over 55% in size
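Cells were dispensed at 400 per well, compounds added by pin tool, plates incubated ≥48 hr at 37 °C, then CellTiter-Glo added for 30 min at room temperature before luminescence reading. Line: DT40 Tdp1-/- complemented with hTDP1; camptothecin omitted.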
TDP1 cell CPT: growth inhibition of DT40 Tdp1-/-;hTDP1 cells with camptothecin (screen for TDP1 inhibitors). chicken DT40 Tdp1-/-;hTDP1 cells + 20 nM CPT, ATP luminescence, 48 h. Potency, µM (titrated, usually from 46.2 µM), for the others: at the top dose activity change, negative = growth inhibition, usual class: inhibitors. 420,000 tested, 12% active; also: potency is read from the fitted curve at half-maximal effect; nearly all actives have a fitted effect of over 55% in size
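Cell growth measured by CellTiter-Glo luminescence after a minimum 48 h, 37 C compound exposure with 20 nM CPT in Tdp1-knockout DT40 cells stably expressing hTDP1, seeded 400/well; qHTS titration format.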
Numbers without * were called inactive; [ ] = remark or other dose. Only some compounds are listed: those with a hit (about 18% of all), similar ones and a draw of the others. Unless noted, calls follow the shape of the dose curve; as a rule, active = well fitted curve in the direction sought with a large enough effect; inconclusive = small, poorly fitted or top-dose-only effect, or another doubt; inactive = no such curve, though single readings can be large; an effect the other way counts as inactive or inconclusive. % is scaled to controls: 0 for no effect and ±100 for the full control effect.

Screening Cc1ccccc1NC(=O)CSc1nnc(C)c2ccccc12 returned Six1-Eya2 blk 2.2, CtBP-E1A inh -11.9, IL-1B inflam inh -68.7*, TDP1 block 0.4%, DT40 TDP1 no CPT 7.6% and TDP1 cell CPT -3.8%.
For CCOC(=O)[C@]12CCCC=C1N(Cc1ccco1)C(=O)[C@H](CC(=O)NCc1ccc(OC)c(OC)c1)C2 the results were Six1-Eya2 blk -0.4, CtBP-E1A inh 4.6, IL-1B inflam inh 15.3, DT40 TDP1 no CPT inconclusive and TDP1 cell CPT inconclusive.
For CC1CN(C(=O)c2cc(S(=O)(=O)N3CCCCC3)ccc2Cl)CC(C)O1 (stereo not drawn) the results were Six1-Eya2 blk 0.3, CtBP-E1A inh 6.3, IL-1B inflam inh 33.3, TDP1 block -0.3%, DT40 TDP1 no CPT 11.6µM* and TDP1 cell CPT 16.4µM*.
`COc1ccc(Br)cc1CNC(=O)c1cc2ccccn2n1` gave TDP1 block 0.0%, DT40 TDP1 no CPT inconclusive and TDP1 cell CPT 16.4µM*.
For CC1(C)Nc2cccc3c(N=Nc4ccc(N=Nc5ccccc5)c5ccccc45)ccc(c23)N1 the results were DT40 TDP1 no CPT 11.2µM* and TDP1 cell CPT inconclusive.
`COc1cc(/C=C/C(=O)NCc2nc3ccccc3[nH]2)cc(OC)c1OC` gave Six1-Eya2 blk -1.1, CtBP-E1A inh -10.6, IL-1B inflam inh -20.3, TDP1 block 7.7%, DT40 TDP1 no CPT -15.5% and TDP1 cell CPT -24.8%.
CCOC(=O)c1cccc(NC(=O)c2cc3c(=O)n(Cc4cccnc4)ccc3nc2C)c1 was read as TDP1 block 8.4%, DT40 TDP1 no CPT inconclusive and TDP1 cell CPT inconclusive.
Screening CCOC(=O)C1CCCN(C(=O)c2cc(S(=O)(=O)N3CCCCC3)ccc2Cl)C1 (stereo not drawn) returned Six1-Eya2 blk 5.6, CtBP-E1A inh -5.4, IL-1B inflam inh -14.4, TDP1 block -7.5%, DT40 TDP1 no CPT 20.6µM* and TDP1 cell CPT 20.6µM*.
COc1cccc(-c2nn(-c3ccccc3)cc2CN(C)Cc2c(C)nc3ccccn23)c1 was read as Six1-Eya2 blk -2.8, IL-1B inflam inh 16.4, TDP1 block 7.4%, DT40 TDP1 no CPT inconclusive and TDP1 cell CPT inconclusive.
Screening Cc1ccccc1NC(=O)c1cc(S(=O)(=O)N2CCCCC2)cs1 returned Six1-Eya2 blk 4.7, CtBP-E1A inh 0.3, IL-1B inflam inh -5.6, TDP1 block -9.6%, DT40 TDP1 no CPT -14.3% and TDP1 cell CPT -12.9%.
For CCCCn1c(N)c(N(CC)C(=O)c2cc(S(=O)(=O)N3CCN(CC)CC3)ccc2Cl)c(=O)[nH]c1=O the results were Six1-Eya2 blk 1.1, CtBP-E1A inh 5.8, IL-1B inflam inh 0.0, TDP1 block 0.8%, DT40 TDP1 no CPT -8.9% and TDP1 cell CPT 2.9%.
`CCOC(=O)c1sc2nc(SC)nc(-c3ccc(Cl)cc3)c2c1N` gave Six1-Eya2 blk 8.5, CtBP-E1A inh 7.0, IL-1B inflam inh -2.8, TDP1 block 6.2%, DT40 TDP1 no CPT 14.6µM* and TDP1 cell CPT 20.6µM*.
For O=C(c1ccc2c(=O)n(-c3ccccc3)c(=S)[nH]c2c1)N1CCCCC1 the results were Six1-Eya2 blk -5.8, CtBP-E1A inh 2.7, IL-1B inflam inh 10.8, TDP1 block 3.8%, DT40 TDP1 no CPT 6.51µM* and TDP1 cell CPT 6.51µM*.
Screening COc1ccc(CCNC(=O)c2c(C)oc3ncn(CC(C)C)c(=O)c23)c(OC)c1 returned TDP1 block -4.2%, DT40 TDP1 no CPT 16.4µM* and TDP1 cell CPT 16.4µM*.
`COc1ccc(/C=C/C(=O)Nc2ccc(N3CCOCC3)cc2)cc1` gave Six1-Eya2 blk 10.2, CtBP-E1A inh 18.4, IL-1B inflam inh 10.4, TDP1 block 0.0%, DT40 TDP1 no CPT inconclusive and TDP1 cell CPT 5.1%.
Screening C[C@H](NC(=O)OC(C)(C)C)c1nnc(SCC(=O)Nc2cccc(Cl)c2)o1 returned Six1-Eya2 blk -0.4, CtBP-E1A inh -2.3, IL-1B inflam inh -1.1, TDP1 block -0.3%, DT40 TDP1 no CPT 16.6% and TDP1 cell CPT -24.8%.
`CCOC(=O)[C@]12CCCC=C1N(Cc1ccccc1)C(=O)[C@H](CC(=O)N1CCC(c3ccccc3)CC1)C2` gave Six1-Eya2 blk -20.7, CtBP-E1A inh -17.8, IL-1B inflam inh -5.0, DT40 TDP1 no CPT inconclusive and TDP1 cell CPT 16.4µM*.
For CCCN(CCC)C(=O)c1c(NC(=O)CC)sc2c1CCCCC2 the results were Six1-Eya2 blk -3.2, CtBP-E1A inh 1.7, IL-1B inflam inh -24.7, TDP1 block -5.0%, DT40 TDP1 no CPT inconclusive and TDP1 cell CPT inconclusive.
Screening CC(=O)Nc1ccc(S(=O)(=O)N2CCN(C(=O)CCC3CCCC3)CC2)cc1 returned Six1-Eya2 blk 2.0, CtBP-E1A inh -3.3, IL-1B inflam inh 22.1, TDP1 block 2.4%, DT40 TDP1 no CPT inconclusive and TDP1 cell CPT inconclusive.
For O=S(=O)(Nc1cc(C(F)(F)F)ccc1N1CCOCC1)c1ccc2ccccc2c1 the results were Six1-Eya2 blk -8.7, CtBP-E1A inh -1.3, IL-1B inflam inh inconclusive, TDP1 block 4.3%, DT40 TDP1 no CPT inconclusive and TDP1 cell CPT 16.4µM*.
Screening Cc1ccccc1-n1c2nc(=O)n(C)c(=O)c-2cc2ccccc21 returned Six1-Eya2 blk 4.1, CtBP-E1A inh 0.1, TDP1 block 0.0%, DT40 TDP1 no CPT -21.5% and TDP1 cell CPT -11.8%.
COc1cccc(-c2nnc3n(Cc4ccc(F)cc4)c(=O)c4ccccc4n23)c1 was read as TDP1 block 8.6%, DT40 TDP1 no CPT inconclusive and TDP1 cell CPT inconclusive.
`Cn1c(=O)oc2cc(S(=O)(=O)N3CCCC(C(=O)NCCN4CCOCC4)C3)ccc21` (stereo not drawn) gave Six1-Eya2 blk -3.0, CtBP-E1A inh 0.1, IL-1B inflam inh -2.0, TDP1 block 1.0%, DT40 TDP1 no CPT -5.5% and TDP1 cell CPT -1.7%.
Screening CN(C)c1ccc(CN(CC2CCCO2)C(=O)COc2ccccc2Cl)cc1 (stereo not drawn) returned TDP1 block 9.3%, DT40 TDP1 no CPT 18.4µM* and TDP1 cell CPT inconclusive.
COc1ccc(C2C3=C(COC3=O)Oc3cc4c(cc32)OCO4)cc1OC (stereo not drawn) was read as Six1-Eya2 blk 11.2, CtBP-E1A inh -5.5, IL-1B inflam inh 8.6, TDP1 block 5.3%, DT40 TDP1 no CPT 1.46µM* and TDP1 cell CPT 1.84µM*.
For O=C(c1ccc2c(=O)n(-c3ccccc3)c(=S)[nH]c2c1)N1CCN(c2ccccc2)CC1 the results were Six1-Eya2 blk -0.7, CtBP-E1A inh 5.0, IL-1B inflam inh 23.7, TDP1 block -0.4%[56.1 µM], DT40 TDP1 no CPT 11.6µM* and TDP1 cell CPT 14.6µM*.
